From PubChem BioAssay (NCATS)
Records with an inconclusive call do not appear. Active and inactive are the calls of the source. Unless noted, the call rests on the fitted dose curve; in most records, active means well fitted curve in the direction sought with a large enough effect; inconclusive means small, poorly fitted or top-dose-only effect, or another doubt; inactive means no such curve, though single readings can be large; an effect the other way counts as inactive or inconclusive.

Experiments:
[1] = target: Calcium and integrin-binding protein 1 (Homo sapiens) (UniProt Q99828); assay: Primary qHTS for Identification of Calcium Integrin Binding Protein 1 (CIB1) Competitor (AID 1508620);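 further: GST tagged CIB1 binding a fluorescein labelled alphaIIb integrin peptide tracer; top concentration of the series differs between compounds; on the % scale 0 is the no-effect control and ±100 the full control effect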
Calcium and integrin-binding protein 1 (Homo sapiens), sequence (Q99828 whole entry, looked up): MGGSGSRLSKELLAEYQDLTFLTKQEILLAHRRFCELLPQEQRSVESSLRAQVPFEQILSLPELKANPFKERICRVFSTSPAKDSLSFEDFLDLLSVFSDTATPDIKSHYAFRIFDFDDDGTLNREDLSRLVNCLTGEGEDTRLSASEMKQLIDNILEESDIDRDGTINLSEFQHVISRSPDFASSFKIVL
Method in brief: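 Fluorescence polarization competition: CIB1-GST (1 uM final) preincubated with compound 15 min at room temperature, then FITC-labeled alphaIIb peptide (100 nM final) added for another 15 min. Polarization read at Ex 480/Em 540.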

[2] = target: N-terminal Xaa-Pro-Lys N-methyltransferase 1 (Homo sapiens) (UniProt Q9BV86); assay: Confirmatory qHTS for Inhibitors of N-terminal methyltransferase 1 (NTMT1): MTaseGlo Assay (AID 1645874); further: potency means the concentration at half of the fitted maximal effect; nearly all actives have a fitted effect of over 65% in size
N-terminal Xaa-Pro-Lys N-methyltransferase 1 (Homo sapiens), sequence (Q9BV86 whole entry, looked up): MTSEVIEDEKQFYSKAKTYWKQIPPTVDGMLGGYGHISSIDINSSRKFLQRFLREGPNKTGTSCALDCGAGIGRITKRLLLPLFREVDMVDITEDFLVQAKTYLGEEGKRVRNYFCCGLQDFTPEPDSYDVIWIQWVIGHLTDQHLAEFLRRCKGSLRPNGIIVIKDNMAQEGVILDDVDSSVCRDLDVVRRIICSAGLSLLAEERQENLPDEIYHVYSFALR
Method in brief: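 Inhibition was derived from luminescence after SAH-to-ATP conversion, scaled between no-enzyme and DMSO wells, then fitted by 4-parameter Hill. Conditions: 125 nM NTMT1, 100 uM SAM, 1 uM SPKRIA, 30 min RT.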

[3] = target: Lysosomal acid glucosylceramidase (Homo sapiens) (UniProt P04062); assay: Glucocerebrosidase-p2 (AID 348; in the data active means potency below about 10 µM; further: potency means the concentration at half of the fitted maximal effect); conditions: purified GBA, blue fluorogenic substrate, 40 min
Lysosomal acid glucosylceramidase (Homo sapiens), sequence (P04062 whole entry, looked up): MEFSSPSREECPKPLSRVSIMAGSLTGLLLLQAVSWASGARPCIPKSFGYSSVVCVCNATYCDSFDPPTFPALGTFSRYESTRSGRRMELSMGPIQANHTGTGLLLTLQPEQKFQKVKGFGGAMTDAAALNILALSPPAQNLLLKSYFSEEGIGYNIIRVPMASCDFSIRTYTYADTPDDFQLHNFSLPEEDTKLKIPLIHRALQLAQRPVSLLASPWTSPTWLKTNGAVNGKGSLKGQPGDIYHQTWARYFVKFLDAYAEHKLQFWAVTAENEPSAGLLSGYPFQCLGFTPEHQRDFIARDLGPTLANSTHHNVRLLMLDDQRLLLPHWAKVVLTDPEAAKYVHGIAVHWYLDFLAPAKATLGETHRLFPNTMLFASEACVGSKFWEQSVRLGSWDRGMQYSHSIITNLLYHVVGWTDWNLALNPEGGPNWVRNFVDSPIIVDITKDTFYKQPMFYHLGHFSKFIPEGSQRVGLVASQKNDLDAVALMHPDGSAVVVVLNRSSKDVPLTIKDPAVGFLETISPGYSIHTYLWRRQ
Method in brief: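 Normal human glucocerebrosidase (0.2 nM) with blue fluorogenic substrate (80 uM final) in citrate/phosphate pH 5.9 with 10mM sodium taurocholate, 0.01% tween-20; 40 min RT, NaOH/glycine stop; fluorescence Ex 365/Em 440; AC50 from a titration from 0.6 nM upwards.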

[4] = AP1 Signaling Pathway (AID 357; active means well fitted curve in either direction with a large enough effect, not every such curve was filed as active;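 further: ME-180 reporter cells stimulated with EGF at its EC50 level; on the % scale 0 is the no-effect control and ±100 the full control effect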); conditions: ME-180 AP-1-bla reporter, EGF-induced, beta-lactamase ratio, 5 h; at 7.69 µM (top of the series) unless noted
Method in brief: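 Titration-series screen for positive or negative modulators of EC50 EGF-induced signaling in ME-180 cells carrying an AP-1-driven beta-lactamase reporter. After 5 hours at 37 degrees Celsius, CCF4 460nm/530nm emission ratio gave %Activity; AC50 values derived.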

[5] = target: Cytochrome P450 1A2 (Homo sapiens) (UniProt P05177); assay: p450-cyp1a2 (AID 410; calls by dose curve; further: potency means the concentration at half of the fitted maximal effect)
Cytochrome P450 1A2 (Homo sapiens), sequence (P05177 whole entry, looked up): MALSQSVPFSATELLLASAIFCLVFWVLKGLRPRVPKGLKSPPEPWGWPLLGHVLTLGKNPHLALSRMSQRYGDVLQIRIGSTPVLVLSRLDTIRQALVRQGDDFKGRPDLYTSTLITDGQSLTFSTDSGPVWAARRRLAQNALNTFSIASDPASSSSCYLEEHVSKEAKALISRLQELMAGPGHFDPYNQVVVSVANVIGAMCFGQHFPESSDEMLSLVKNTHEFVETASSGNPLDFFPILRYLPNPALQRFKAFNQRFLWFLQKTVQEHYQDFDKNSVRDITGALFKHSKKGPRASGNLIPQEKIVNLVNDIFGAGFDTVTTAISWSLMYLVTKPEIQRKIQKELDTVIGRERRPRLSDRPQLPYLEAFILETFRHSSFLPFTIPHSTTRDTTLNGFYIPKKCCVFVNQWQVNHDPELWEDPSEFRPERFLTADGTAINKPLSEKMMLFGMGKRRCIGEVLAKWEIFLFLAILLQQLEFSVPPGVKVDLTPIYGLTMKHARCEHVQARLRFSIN
Method in brief: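 20nM CYP1A2, 100uM Luciferin-ME (=Km), 100mM KPO4; cpd 10 min RT; +NADPH regen, 60 min RT; stop/detect 20 min; luminescence. Normalized to furafylline 57 uM = full inhibition.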

[6] = NFAT Signaling Pathway (AID 444; active means well fitted curve in either direction with a large enough effect, not every such curve was filed as active;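 further: carbachol stimulus at about its EC50 of 1 µM final; on the % scale 0 is the no-effect control and ±100 the full control effect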); conditions: Jurkat NFAT-bla M1, carbachol, beta-lactamase ratio, 5 h; at 7.69 µM (top of the series) unless noted
Method in brief: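 Jurkat cells carrying an NFAT-driven β-lactamase reporter and co-transfected muscarinic M1 receptor were treated with compound plus carbachol (1 uM final, an EC50 level) for 5 h at 37 °C. CCF4 loading followed for 1 h at RT; 460/530 nm ratio gave %activity.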

[7] = Stat Signaling Pathway (AID 446; active means well fitted curve in either direction with a large enough effect, not every such curve was filed as active;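 further: ME-180 cervical cancer cells given 40 pM IL-6 alongside compound; SIE-controlled beta-lactamase reporter measured as 460/530 nm FRET emission ratio; on the % scale 0 is the no-effect control and ±100 the full control effect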); conditions: ME-180 (cervical carcinoma) SIE beta-lactamase reporter, IL-6 stimulated, 5 h; at 7.69 µM (top of the series) unless noted
Method in brief: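 Normalization used AC90 stimulation (300 pM IL-6) and AC90 inhibition (125 nM pan-JAK inhibitor at 40 pM IL-6). The underlying signal is SIE-driven beta-lactamase in ME-180 cells after 5 h IL-6 exposure with compound.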

[8] = target: Glucocorticoid receptor (Homo sapiens) (UniProt P04150); assay: GR-GFP Redistribution (AID 450;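 active means compounds whose dose series gives a full or clear partial fitted curve of increased nuclear translocation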; further: potency means the concentration at half of the fitted maximal effect); conditions: U2OS GR-GFP nuclear translocation, laser cytometry, 2 h
Glucocorticoid receptor (Homo sapiens), sequence (P04150 whole entry, looked up, the tested form may be a part): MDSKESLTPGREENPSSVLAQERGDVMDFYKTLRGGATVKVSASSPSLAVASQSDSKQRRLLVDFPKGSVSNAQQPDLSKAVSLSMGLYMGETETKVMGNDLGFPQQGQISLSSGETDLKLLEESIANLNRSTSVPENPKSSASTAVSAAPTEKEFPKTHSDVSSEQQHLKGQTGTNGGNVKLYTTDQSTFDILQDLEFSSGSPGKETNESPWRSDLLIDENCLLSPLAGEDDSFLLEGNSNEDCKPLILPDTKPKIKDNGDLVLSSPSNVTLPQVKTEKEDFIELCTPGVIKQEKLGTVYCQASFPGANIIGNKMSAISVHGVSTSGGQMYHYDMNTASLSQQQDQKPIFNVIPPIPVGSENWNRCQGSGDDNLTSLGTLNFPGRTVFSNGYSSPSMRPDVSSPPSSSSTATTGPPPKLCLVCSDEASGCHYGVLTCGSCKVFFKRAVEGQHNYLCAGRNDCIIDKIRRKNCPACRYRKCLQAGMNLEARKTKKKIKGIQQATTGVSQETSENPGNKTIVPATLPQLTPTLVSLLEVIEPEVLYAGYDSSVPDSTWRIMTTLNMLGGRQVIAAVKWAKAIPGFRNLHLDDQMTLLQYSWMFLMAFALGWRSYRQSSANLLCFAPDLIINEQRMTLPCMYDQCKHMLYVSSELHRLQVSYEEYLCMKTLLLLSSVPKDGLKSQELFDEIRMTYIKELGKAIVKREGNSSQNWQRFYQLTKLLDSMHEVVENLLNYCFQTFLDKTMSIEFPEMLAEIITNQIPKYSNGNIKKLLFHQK

[9] = target: Glucocorticoid receptor (Homo sapiens) (UniProt P04150); assay: GR-EFC Redistribution (AID 451; calls by dose curve; further: potency means the concentration at half of the fitted maximal effect); conditions: CHO-K1 GR-EFC translocation, beta-gal luminescence, 2 h
Method in brief: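 CHO-K1 cells stably expressing nuclear-localized β-gal enzyme acceptor and GR fused C-terminally to the enzyme donor fragment; ligand-driven nuclear translocation restores β-gal by complementation. Compounds titrated up to 46 uM final, 2 h at 37 °C; luminescence read.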

[10] = target: Mitogen-activated protein kinase 10 (Mus musculus) (UniProt Q61831); assay: JNK3 AlphaScreen Assay (AID 530; active means well fitted curve in either direction with a large enough effect, not every such curve was filed as active)
Method in brief: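 Biotinylated GST-cJun(1-79) served as substrate for JNK3 in HepG2 lysates stimulated with IL-1beta and TNF-alpha. ATP was 10 uM final, pH 7.6. Ser73 phosphorylation was quantified by AlphaScreen (680 nm excitation).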

[11] = target: Cytochrome P450 3A4 (Homo sapiens) (UniProt P08684); assay: qHTS Assay for Activators of Cytochrome P450 3A4 (AID 885); further: nearly all actives have a fitted effect of over 65% in size
Cytochrome P450 3A4 (Homo sapiens), sequence (P08684 whole entry, looked up): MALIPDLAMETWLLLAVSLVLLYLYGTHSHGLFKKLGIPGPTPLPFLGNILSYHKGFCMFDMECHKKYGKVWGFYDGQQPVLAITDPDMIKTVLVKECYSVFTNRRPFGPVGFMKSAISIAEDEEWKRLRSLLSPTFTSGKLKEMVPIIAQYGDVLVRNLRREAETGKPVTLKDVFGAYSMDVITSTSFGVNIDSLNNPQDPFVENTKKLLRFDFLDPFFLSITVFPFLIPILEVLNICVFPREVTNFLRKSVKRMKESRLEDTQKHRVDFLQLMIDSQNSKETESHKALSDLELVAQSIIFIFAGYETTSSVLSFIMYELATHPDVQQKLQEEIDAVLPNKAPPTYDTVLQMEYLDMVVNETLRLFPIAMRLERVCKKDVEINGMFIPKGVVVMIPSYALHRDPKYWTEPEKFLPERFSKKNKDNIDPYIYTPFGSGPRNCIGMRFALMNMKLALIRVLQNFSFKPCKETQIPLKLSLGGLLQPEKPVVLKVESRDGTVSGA
Method in brief: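 Human CYP3A4 dealkylates Luciferin-PPXE to luciferin, which luciferase detection converts to light. Substrate was at its KM (25uM), buffer 200mM KPO4, reaction 60 min at RT.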

[12] = target: Cytochrome P450 2D6 (Homo sapiens) (UniProt P10635); assay: qHTS Assay for Inhibitors and Substrates of Cytochrome P450 2D6 (AID 891); further: potency means the concentration at half of the fitted maximal effect; nearly all actives have a fitted effect of over 60% in size
Cytochrome P450 2D6 (Homo sapiens), sequence (P10635 whole entry, looked up): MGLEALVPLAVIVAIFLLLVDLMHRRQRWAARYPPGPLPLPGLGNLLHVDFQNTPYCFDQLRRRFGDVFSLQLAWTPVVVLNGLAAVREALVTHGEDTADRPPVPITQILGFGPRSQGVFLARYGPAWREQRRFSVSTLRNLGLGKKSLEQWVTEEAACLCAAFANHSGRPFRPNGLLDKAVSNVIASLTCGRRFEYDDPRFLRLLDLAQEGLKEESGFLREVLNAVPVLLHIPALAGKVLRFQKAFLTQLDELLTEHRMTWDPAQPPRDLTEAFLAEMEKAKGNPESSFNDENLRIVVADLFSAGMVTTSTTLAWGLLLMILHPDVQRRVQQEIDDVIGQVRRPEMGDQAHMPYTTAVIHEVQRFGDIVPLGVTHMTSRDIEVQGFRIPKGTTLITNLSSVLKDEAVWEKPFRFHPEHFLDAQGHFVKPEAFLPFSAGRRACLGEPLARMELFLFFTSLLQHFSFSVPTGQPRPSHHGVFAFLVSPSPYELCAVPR
Method in brief: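 Luminescent read-out of luciferin formed by 5 nM human CYP2D6 demethylating 30 uM Luciferin-ME EGE (Km level) over 60 min at room temperature after NADPH regeneration addition. Data normalized to full inhibition by 1.43 uM quinidine.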

[13] = target: Dual specificity protein kinase CLK4 (Homo sapiens) (UniProt Q9HAZ1); assay: qHTS Assay for Inhibitors of CDC-like Kinase 4 (Kinase-Glo Assay) (AID 1770); further: potency means the concentration at half of the fitted maximal effect; nearly all actives have a fitted effect of over 65% in size
Dual specificity protein kinase CLK4 (Homo sapiens), sequence (Q9HAZ1 whole entry, looked up): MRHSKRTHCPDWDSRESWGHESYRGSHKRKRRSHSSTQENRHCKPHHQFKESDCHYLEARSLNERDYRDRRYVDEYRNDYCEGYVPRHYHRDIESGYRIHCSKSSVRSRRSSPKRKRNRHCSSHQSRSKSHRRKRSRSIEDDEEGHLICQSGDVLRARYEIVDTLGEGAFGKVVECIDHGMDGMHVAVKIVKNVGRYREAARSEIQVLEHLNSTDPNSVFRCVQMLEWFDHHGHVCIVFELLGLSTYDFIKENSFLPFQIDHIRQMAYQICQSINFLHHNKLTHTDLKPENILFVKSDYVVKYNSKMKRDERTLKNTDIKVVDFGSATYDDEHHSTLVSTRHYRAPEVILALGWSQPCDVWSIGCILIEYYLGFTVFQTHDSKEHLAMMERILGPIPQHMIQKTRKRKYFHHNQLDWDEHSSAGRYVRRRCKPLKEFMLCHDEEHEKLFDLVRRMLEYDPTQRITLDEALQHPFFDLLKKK
Method in brief: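 Clk4 25 nM, RS peptide 100 uM, ATP 1 uM, pH 7.5 Tris, 10 mM MgCl2, 2.5 mM DTT; 4.5 h RT; ATP depletion read by Kinase-Glo luminescence.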

[14] = target: Dual specificity protein kinase CLK4 (Homo sapiens) (UniProt Q9HAZ1); assay: qHTS Assay for Inhibitors of CDC-like Kinase 4 (ADP-Glo Assay) (AID 1771); further: potency means the concentration at half of the fitted maximal effect; nearly all actives have a fitted effect of over 70% in size
Method in brief: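 25 nM Clk4, 100 uM RS peptide, 1 uM ATP (final); 2 mM MgCl2, 0.5 mM EGTA, 2.5 mM DTT, 0.01% Triton X-100; 1 hr RT. ADP-Glo readout: ATP depletion 45 min, conversion/luciferase 30 min, luminescence.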

[15] = target: Dual specificity protein kinase CLK4 (Homo sapiens) (UniProt Q9HAZ1); assay: qHTS Assay for Inhibitors of CDC-like Kinase 4 (ADP-FP Assay) (AID 1795); further: potency means the concentration at half of the fitted maximal effect; nearly all actives have a fitted effect of over 60% in size
Method in brief: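 Kinase activity was followed as ADP output, converted from fluorescence polarization with a calibration curve. Reactions ran one hour at low ATP (1 uM) with RS peptide substrate.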

[16] = target: Ubiquitin carboxyl-terminal hydrolase 1 (Homo sapiens) (UniProt O94782); assay: Inhibitors of USP1/UAF1: Pilot qHTS (AID 504865);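 further: rhodamine fluorescence freed from ubiquitin-rhodamine substrate followed over time; top concentration of the series differs between compounds; on the % scale 0 is the no-effect control and ±100 the full control effect; nearly all actives have a fitted effect of over 35% in size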
Ubiquitin carboxyl-terminal hydrolase 1 (Homo sapiens), sequence (O94782 whole entry, looked up): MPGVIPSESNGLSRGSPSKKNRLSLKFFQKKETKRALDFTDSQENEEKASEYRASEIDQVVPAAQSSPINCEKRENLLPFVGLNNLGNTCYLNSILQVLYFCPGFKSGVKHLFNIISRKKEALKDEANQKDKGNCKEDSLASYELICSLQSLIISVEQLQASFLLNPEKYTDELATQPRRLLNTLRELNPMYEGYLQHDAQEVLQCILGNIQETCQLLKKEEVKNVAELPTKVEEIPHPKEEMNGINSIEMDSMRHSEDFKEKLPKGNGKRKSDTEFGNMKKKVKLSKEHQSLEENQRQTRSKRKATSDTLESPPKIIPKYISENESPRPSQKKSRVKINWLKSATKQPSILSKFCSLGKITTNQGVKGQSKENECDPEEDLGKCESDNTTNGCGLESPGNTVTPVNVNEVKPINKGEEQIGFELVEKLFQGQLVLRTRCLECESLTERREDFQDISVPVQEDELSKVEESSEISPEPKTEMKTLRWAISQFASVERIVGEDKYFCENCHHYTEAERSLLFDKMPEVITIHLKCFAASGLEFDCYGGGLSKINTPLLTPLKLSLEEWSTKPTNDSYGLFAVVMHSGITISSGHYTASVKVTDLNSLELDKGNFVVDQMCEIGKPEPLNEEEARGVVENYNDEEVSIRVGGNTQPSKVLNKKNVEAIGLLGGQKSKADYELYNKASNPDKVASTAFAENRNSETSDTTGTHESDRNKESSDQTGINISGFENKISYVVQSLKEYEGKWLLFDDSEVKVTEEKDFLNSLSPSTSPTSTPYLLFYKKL
Method in brief: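 Enzyme-free wells gave the negative control, while test wells held 1nM USP1/UAF1 preincubated with compound for 15 min at room temperature. Ub-Rho at 150nM final started the reaction, and fluorescence at 480/540 nm was recorded kinetically.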

[17] = Primary qHTS for small molecule stabilizers of the endoplasmic reticulum resident proteome: Secreted ER Calcium Modulated Protein (SERCaMP) assay (AID 1508630); further: on the % scale 0 is the no-effect control and ±100 the full control effect
Method in brief: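 The SH-SY5Y reporter protocol was run at 3 concentrations up to 38.3 uM (primary) or 11 concentrations (follow-up): 16 h compound, 100 nM thapsigargin for 4 h, then extracellular luciferase luminescence.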

[18] = target: Rap guanine nucleotide exchange factor 3 (Homo sapiens) (UniProt O95398); assay: Confirmatory qHTS for agonist of cAMP-regulated guanine nucleotide exchange factor 3 (EPAC1) (AID 1645881);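 further: EPAC1 catalysed release of BODIPY-GDP from Rap1B seen as fluorescence loss; 100% = effect of cAMP agonist control; nearly all actives have a fitted effect of over 75% in size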
[19] = target: Rap guanine nucleotide exchange factor 4 (Homo sapiens) (UniProt Q8WZA2); assay: Confirmatory qHTS for agonist of cAMP-regulated guanine nucleotide exchange factor 4 (EPAC2) (AID 1645884);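 further: nucleotide exchange releases bodipy-GDP from Rap1 and this lowers its fluorescence; on the % scale 0 is the no-effect control and ±100 the full control effect; nearly all actives have a fitted effect of over 65% in size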
[20] = target: Cytochrome P450 2C19 (Homo sapiens) (UniProt P33261); assay: qHTS Assay for Inhibitors and Substrates of Cytochrome P450 2C19 (AID 899); further: potency means the concentration at half of the fitted maximal effect; nearly all actives have a fitted effect of over 60% in size
Cytochrome P450 2C19 (Homo sapiens), sequence (P33261 whole entry, looked up): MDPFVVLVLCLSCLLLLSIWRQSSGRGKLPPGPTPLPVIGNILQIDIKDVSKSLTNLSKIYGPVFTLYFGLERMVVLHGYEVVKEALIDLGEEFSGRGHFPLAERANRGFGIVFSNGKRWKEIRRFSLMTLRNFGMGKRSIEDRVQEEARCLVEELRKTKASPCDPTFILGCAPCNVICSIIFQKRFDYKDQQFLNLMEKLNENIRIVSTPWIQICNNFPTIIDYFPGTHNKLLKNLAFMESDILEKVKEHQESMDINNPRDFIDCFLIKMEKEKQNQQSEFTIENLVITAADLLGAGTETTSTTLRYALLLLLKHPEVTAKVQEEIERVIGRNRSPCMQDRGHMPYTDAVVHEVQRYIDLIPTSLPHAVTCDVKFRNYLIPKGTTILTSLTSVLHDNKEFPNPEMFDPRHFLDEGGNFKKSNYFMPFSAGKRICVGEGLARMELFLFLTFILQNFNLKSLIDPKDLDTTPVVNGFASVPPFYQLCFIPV
Method in brief: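 Human CYP2C19 (5nM) with Luciferin-H EGE at 10uM (its KM) in 50mM KPO4 was preincubated with compound for 10 min at 37C. NADPH regeneration started a 60 min 37C reaction. Luciferin was read by luminescence, normalized to 57uM ketoconazole.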

Cc1ccsc1CN(C)c1ncnc2ccc(-c3ccc([C@@H](C)O)o3)cc12
inactive: Potency [1]
active: Potency [2] 6.49 µM

CN(Cc1ccco1)c1ncnc2ccc(-c3ccccc3Cl)cc12
active: Potency [5] 2 µM | Potency [12] 7.94 µM | Potency [13] 14.1 µM | Potency [14] 14.1 µM | Potency [15] 4.47 µM
inactive: Potency [3] > 11.4 µM | activity change, negative = inhibition [4] -12% | activity change, negative = inhibition [6] -13.6% | activity, negative = inhibition [7] 11.7% | Potency [8] > 46 µM | Potency [9] > 46 µM | outcome [10] | Potency [11] | Potency [16] | Potency [1] | Potency [17] | outcome [18] | outcome [19]

c1cncc(CNc2ccnc(-c3ccc4c(c3)OCO4)n2)c1
active: Potency [5] 0.126 µM | Potency [20] 5.01 µM | Potency [14] 0.1 µM | Potency [15] 0.0447 µM
inactive: Potency [3] > 11.4 µM | activity, negative = inhibition [7] -10.6% | Potency [9] > 46 µM | Potency [11] | Potency [16]
